Assay results reported in PubChem BioAssay AID434970 (Sanford-Burnham Center for Chemical Genomics, 2010).
Hit rate of the full screen: of about 11,000 compounds, about 310 (2.8%) were called active. The sample holds actives, similar compounds and a random draw of the others, so the mix is not that of the screen. No stated cut-off is given here; in the data, active means activity change below about -85%; inactive means the rest.

system: intestinal alkaline phosphatase [Mus musculus]; experiment: mouse intestinal phosphatase enzyme activation – biochemical, luminescence, single concentration, confirmation (AID 434970); details: purified mouse IAP, CDP-Star luminescence, 30 min, at 10 µM; activation factor: measured here: IAP activation factor, stronger effect = higher value; activity change, negative = activation: stronger effect = lower value

| SMILES | activation factor | activity change, negative = activation |
| --- | --- | --- |
| Cc1ccc(Cn2nc(C)c(NC(=O)C3CC3)c2C)cc1 | 1.06 | -6.3% (inactive) |
| O=C(c1ccco1)N1CCN(C(=O)C2CCN(S(=O)(=O)c3cnc[nH]3)CC2)CC1 | 0.909 | 9.15% (inactive) |
| Cc1ccc(NC(=O)C2CCN(C(=O)NC3CCCCC3)CC2)cc1Cl | 1.21 | -20.9% (inactive) |
| O=C(Nc1ccc(Cl)cc1)Nc1ccc(Cl)c(Cl)c1 | 2.27 | -127% (active) |
| CCSc1cc(C2C(C(=O)OC)=C(C)NC3=C2C(=O)CCC3)c(C)o1 (configuration not stated) | 0.954 | 4.65% (inactive) |
| COc1cccc(-c2csc(N3CCN(C(=O)Nc4ccc(F)cc4)CC3)n2)c1 | 1.33 | -32.7% (inactive) |
| CSc1cccc(NC(=O)Nc2ccccc2)c1 | 2.1 | -110% (active) |
| O=C(Nc1cccc(F)c1)c1ccccc1 | 1.01 | -0.8% (inactive) |
| CCOC(=O)c1[nH]c(C)c(CN(CCc2ccccc2)C(=O)CCC(=O)O)c1C | 0.977 | 2.3% (inactive) |
| CCOC(=O)Cn1c(=O)c(-c2ccccc2NCc2ccccc2)nc2ccccc21 | 0.764 | 23.5% (inactive) |
| CCc1nnc(NC(=O)C2CCCN2C(=O)Nc2ccccc2OC)s1 (configuration not stated) | 1.12 | -12.2% (inactive) |
| c1ccc(-n2nnnc2SCc2cccc3nsnc23)cc1 | 0.908 | 9.2% (inactive) |
| S=C(NCc1ccc(Cl)cc1Cl)NC1CCCCC1 | 1.93 | -93% (active) |
| COc1ccc(C(=O)NCC(C)C)c(OC)c1 | 0.893 | 10.7% (inactive) |
| COc1cccc(N/C(C)=C/C(=O)c2ccc(Br)cc2)c1 | 1 | -0.05% (inactive) |
| CC(C)NC(=O)N(C)C[C@H]1Oc2ccc(NC(=O)Nc3ccc(C(F)(F)F)cc3)cc2C(=O)N([C@H](C)CO)C[C@@H]1C | 1.96 | -96.3% (inactive) |
| CCNC(=O)COc1cc(C)c(Cl)c(C)c1 | 1 | -0.4% (inactive) |
| COc1ccc(C(CCN2CCOCC2)c2c(OC)cc(OC)c3c(-c4ccccc4)cc(=O)oc23)cc1 (configuration not stated) | 1.07 | -7.05% (inactive) |
| COC(=O)c1sccc1NC(=O)C1CC=CCC1C(=O)O (configuration not stated) | 0.998 | 0.15% (inactive) |
| Fc1ccc2[nH]c3c(NCc4ccccc4)ncnc3c2c1 | 2.25 | -125% (active) |
| O=C(c1ccc(F)cc1)N1CCN(c2cc(=O)[nH]nc2-c2ccccc2)CC1 | 1.17 | -17.4% (inactive) |
| Cc1ccc(-c2cc(C(F)F)n3ncc(C(=O)N4CCN(c5cccc(C)c5C)CC4)c3n2)cc1 | 0.892 | 10.8% (inactive) |
| Cc1ccc(C(=O)Nc2nnn(C)n2)cc1 | 1.1 | -10.2% (inactive) |
| Cc1ccc(CN2CCC(C(=O)Nc3cccc(-c4cccc(F)c4)c3)CC2)o1 | 1.48 | -48.2% (inactive) |
| CCOc1ccccc1NC(=O)CN1CCC(NC(=O)Nc2ccccc2)CC1 | 2.99 | -199% (active) |
| O=C(CN1CCN(Cc2ccccc2Cl)C1=O)NCc1ccco1 | 0.935 | 6.45% (inactive) |

| SMILES | activation factor | activity change, negative = activation |
| --- | --- | --- |
| COc1cccc(NC(=S)NCCN2CCOCC2)c1 | 1.08 | -8.4% (inactive) |
| Cc1ccc(C2CC(=O)Oc3cc(C)cc(C)c32)cc1 (configuration not stated) | 1.06 | -5.5% (inactive) |
| CCCNC(=O)c1ccc(SC)cc1OC | 0.92 | 8% (inactive) |
| COc1cc(=O)n(C)c2cc(N(C)C)ccc12 | 0.917 | 8.35% (inactive) |
| Fc1ccc2[nH]c3c(NCCN4CCOCC4)ncnc3c2c1 | 1.07 | -7.05% (inactive) |
| COc1cccc(NC(=O)N2CCCC2C(=O)NC(C)C)c1 (configuration not stated) | 0.971 | 2.9% (inactive) |
| CC(Sc1ccc(Cl)cc1)C(=O)Nc1ccc(S(=O)(=O)N2CCOCC2)cc1 (configuration not stated) | 1.07 | -7.35% (inactive) |
| CCOc1ccccc1N1CCN(S(=O)(=O)c2ccc3c4c(cccc24)C(=O)N3)CC1 | 0.442 | 55.8% (inactive) |
| O=C(Nc1ccc2ccccc2c1)c1cn(-c2ccccc2)nc1-c1cccs1 | 1.61 | -60.9% (inactive) |
| Cc1ccc(NC(=O)Nc2ccc(F)cc2)cc1Cl | 1.51 | -50.8% (inactive) |
| CCCCCCNC(=O)N[C@@H](C(=O)NCCC[C@H]1CN2C(=NC[C@@H]2Cc2ccccc2)N1CCc1cccc(OC)c1)C(C)C | 3.11 | -211% (active) |
| CCN(CC(=O)NCc1ccc(F)cc1)Cc1nc2ccccc2c(=O)[nH]1 | 1.14 | -14.2% (inactive) |
| COc1cccc(NC(=O)COC(=O)c2cc(S(=O)(=O)N3CCOCC3)ccc2C)c1 | 0.964 | 3.65% (inactive) |
| COc1cc(NC(=O)NCC2CCN(Cc3ccc(C)cc3)CC2)cc(OC)c1OC | 1.88 | -88.3% (inactive) |
| OC[C@@H]1[C@@H](c2ccc(F)cc2)C(c2ccccc2)=NN1c1ccccc1 | 1.73 | -72.9% (inactive) |
| COc1ccc(N=NC2=C(O)CC(C)(C)CC2=O)c(OC)c1 | 0.743 | 25.7% (inactive) |
| Cc1cccc(C2=NN(c3ccccc3)[C@H](CO)[C@H]2c2ccccc2)c1 | 2.07 | -107% (active) |
| CCC(C)OC(=O)C1=C(C)NC2=C(C(=O)C(C(=O)OC)C(C)C2)C1c1ccc(N(C)C)cc1 (configuration not stated) | 1.06 | -6.35% (inactive) |
| Cc1cccc(CN2CCC(CNC(=O)CCNC(=O)Cn3ccc4ccccc4c3=O)CC2)c1 | 0.974 | 2.6% (inactive) |
| O=C1c2ccccc2[C@@H]2C[C@@H](O)[C@H](Nc3ccccc3Cl)CCN12 | 0.989 | 1.1% (inactive) |
| CCn1cc(CN2CCC(C(=O)Nc3cccc(-c4cccc(Cl)c4)c3)CC2)cn1 | 4.29 | -329% (active) |
| Cc1ccc(NC(=O)C2CC(=O)n3c(nc4ccccc43)N2)cc1C (configuration not stated) | 2.2 | -120% (active) |
| CCc1ccc(NC(=O)c2sccc2-n2cccc2)cc1 | 1.04 | -4.35% (inactive) |
| CNC[C@@H]1Oc2ccc(NC(=O)Nc3cccc4ccccc34)cc2C(=O)N([C@@H](C)CO)C[C@@H]1C | 2.43 | -143% (active) |
| COc1cc(OC)c2c(-c3ccccc3)cc(=O)oc2c1C(CCN1CCOCC1)c1ccc2c(c1)OCO2 (configuration not stated) | 0.932 | 6.8% (inactive) |
